The panel holds about 83,000 compounds, 20% with a hit somewhere; the sample as a whole holds those more often.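 In brief: 96-well plates, 48 h treatment, single concentration, percent growth endpoint.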 Activity calls are given as the source filed them. Rule for the calls: active = growth percent below 10; inactive = the rest.

The values below come from PubChem BioAssay (NCI).

The test system of the experiment is HL-60(TB) leukemia. Kind of experiment: NCI-60 one-dose screen, 48 h (100 = growth as untreated, 0 = no growth, -100 = all killed). The following applies: 10 µM unless noted.
In the case of `CC1=CC(=O)C(C(C)=Nc2ccccc2Cl)C(=O)O1` (stereo not given), the growth is 101% (inactive).
Under `CCOC(=O)/C(C#N)=C1/NNC(=Nc2cccnc2)S1` stands 102% (inactive); under `Cc1ccc2c(n1)C(=O)C(Br)=C(CC(C)C)C2=O`, 58.4% (inactive); under `COc1c(-c2cc(-c3ccc(C)o3)[nH]c(=O)n2)c(O)cc2occc12`, 38.2% (inactive).
`CC([C@H]1CCC2C3CCC4C(=O)C(NC=O)=CC[C@]4(C)C3CC[C@@]21C)N(C)C` (stereo not given in full): the growth was 1.54% (active).
Under `C=C1SC(=Nc2c(C)cccc2C)N(c2nc(Cl)nc(Cl)n2)C12CCCCC2` stands 100% (inactive).
In the case of `CS(=O)(=O)N1CCc2c(-c3cnc(N)nc3)nc(N3CCOCC3)nc21`, the growth is 34.9% (inactive).
Under `CCOC(=O)c1cc(C(=O)c2cc(OC)c(OC)c(OC)c2)n2c1ccc1c3cccnc3ccc12` stands 13.3% (inactive); under `Cc1ccc(S(=O)(=O)NCCCNc2cc(-c3cn(C(C)(C)C)nc3-c3cccc(O)c3)ccn2)cc1`, 66.6% (inactive); under `CCOC(=O)NCCCC(=O)NCCc1ccccc1`, 102% (inactive).
Under `COc1cc2cc(NCc3ccc(F)cc3)nc(C)c2cc1OC` stands 31.7% (inactive); under `COc1ccc(C2=Nn3c(nnc3-c3ccc(Cl)cc3N)SC2)cc1`, 100% (inactive); under `O=C(c1nc2ccccc2[nH]1)C1[C@@H](c2cccc(O)c2)C2CC3CCCCC3N2[C@@]12C(=O)Nc1cc(Cl)ccc12` (stereo not given in full), 6.59% (active).
Under `COc1cccc(NC(=O)NCCNc2nccc(-c3c(-c4ccc(F)cc4)nc4sccn34)n2)c1` stands 92.7% (inactive); under `COc1ccc(-c2[nH]ncc2-c2cc3c(c(OC)c2)OCC(=O)N3)cc1`, 11.3% (inactive).
Regarding `Cc1cc(C(=O)CCCC(=O)c2cc(C)c(O)c(C)c2)cc(C)c1O`, the growth is 84.6% (inactive).
In the case of `S=c1cc(S)c2cc(Br)ccc2[nH]1`, the growth is 101% (inactive).
For `Cc1cccc(C)c1NC(=O)c1sc2nc3c(cc2c1N)C(=O)CCC3`, the growth was 104% (inactive).
Under `Cc1cc(=O)oc2cc(OC(=O)CN3CCN(C)CC3)ccc12` stands 122% (inactive); under `C[n+]1c(/C=C\C=C\N2CCCCC2)sc2ccccc21`, -37.3% (active).
Under `CN1CCN(c2ccc(-c3cc4c(Nc5ccc(F)c(Cl)c5)ncnn4c3)cn2)CC1` stands 72.8% (inactive); under `COc1ccc(CN2C(=O)OC(C)(COC(C)=O)C2=O)cc1` (stereo not given), 101% (inactive).
In the case of `COC(=O)/C(Br)=C/c1c[nH]c2ccc(Br)cc12`, the growth was 67.9% (inactive).
Under `Cc1ccc(-c2cc3nc(-c4ccccc4)nc(C(Cl)Cl)n3n2)cc1` stands 12.6% (inactive); under `N#Cc1nc2c(S(=O)(=O)c3ccccc3)c(N)n(Cc3cccnc3)c2nc1C#N`, 53% (inactive).
Under `COc1cc2c3c(cccc3c1)C(=O)N(CCN1CCCC1)C2=O` stands 26% (inactive); under `C#Cc1ccc(-n2c(/C=C/c3ccc4ccccc4n3)nc3ncccc3c2=O)cc1`, -34.6% (active).
Under `Nc1ccc2ccc(N)cc2c1` stands 97.4% (inactive); under `c1csc(-c2cc(-c3cc(-c4cccs4)[nH]n3)n[nH]2)c1`, 87.1% (inactive); under `CCOC(=O)c1cocc1C(=O)O`, 80.9% (inactive).
As for `O=[N+]([O-])c1cc(-c2ccccc2)c(O)c([N+](=O)[O-])c1`, the growth was 57.1% (inactive).
Under `O=S1(=O)C=C(c2ccccc2)C(c2ccccc2)=C1` stands -16.3% (active); under `Cc1cccc(/C=C2\CN(C(=O)OC(C)(C)C)C/C(=C\c3cccc(C)c3)C2=O)c1`, 90.2% (inactive).
Regarding `O=C1N(c2ccccc2)C(=S)N[C@]12[C@H](c1ccccc1)C1CCCN1[C@]21C(=O)NC2C=CC(Cl)=C[C@H]21` (stereo not given in full), the growth was 81.5% (inactive).
Under `Cc1cc(C(=O)Nc2ncnc3nc[nH]c23)no1` stands 91.1% (inactive); under `O=c1oc2ccc(Cl)cc2cc1-c1cs/c(=N/N=C\c2ccc(Cl)cc2)n1/N=C/c1ccc(Cl)cc1`, 95.1% (inactive).
Under `CCOC(=O)c1ccc2c(c1)nc(/C=C/c1ccc(Cl)cc1)n2-c1cc(C(C)(C)C)[nH]n1` stands 73.1% (inactive); under `CSc1nc2ccccc2cc1/C=C1/C=C(c2ccccc2)NC1=O`, 85.7% (inactive).
Regarding `Nc1nc(Nc2ccccc2SSc2ccccc2Nc2nc(N)nc(-c3cccs3)n2)nc(-c2ccsc2)n1`, the growth is -7.94% (active).
For `O=C1/C(=C/N2N=C(c3ccc(Cl)cc3)CC2c2ccccc2O)SC(=S)N1c1cccc(C(F)(F)F)c1` (stereo not given), the growth was 52.2% (inactive).
